Experimental data from the supplement of paper PMC6555819.

Tested on: LXRa:RXRa (NR concentration 270 nM, RXRa partner concentration 90 nM)
Experiment: PBM binding z-score (relative to random genomic background probes); higher = stronger binding; sequences stand for … in GC…GCGATTGACAGCGTAGAATGAAGG
In short: (§1)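 The probes on custom Agilent 4×180K protein-binding microarrays were double-stranded, with 34-nt variable regions bearing direct-repeat seeds, single-nucleotide variants, half-site ablations and random human genomic background sequences. Incubation lasted 1 h with ligand-free nuclear receptor dimers in PBS pH 7.4, 2% milk, 0.02% Triton X-100, 1 mM DTT, 0.2 mg/mL BSA and 0.4 mg/ml salmon testes DNA. Antibodies against each partner (one per run) detected bound dimers, and fluorescence scans were regression-normalized. Binding z-scores take the random background probes as reference.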

| Sequence | PBM binding z-score |
| --- | --- |
| CGAACTAGGTCAGCCAGGACAGTGAATACATTGA | 0.875 |
| GGTGCTAGGTCAGGTTGGTCAGCTAACGGGTACG | 1.33 |
| CCTCGGAGGACAGAAGGTAAGAGCTGTCCGCTTT | -0.532 |
| TCTTGTAGAGCAACAGGAGGTTAAGAAAGATCGA | 0.661 |
| TGATATAGGTAATACAGGTGAAAGTCGGCATCTA | 0.701 |
| GCTGCTAGGTCAGGTTGGTCAGCTGACGGGTACG | 0.902 |
| GATACAGGGTCATGGCCAGAGTACGCGTATTGAT | 4.72 |
| CCTACTGGGCCAAAGGTCACTGATTCCAATGCTC | 4.62 |
| GCGATTGGGGCATCAGCAGGTTACCATAACTTAA | -0.187 |
| GCTTACGCGTCAAAGGTTATAGCATGAATAGAAT | 1.97 |
| TCGAGCAGGCCAGAGGGTCACTCAAGAGGTACGG | 0.741 |
| CCTGCTAGGTCAATGGTCAGATAAAGCAGCTCGC | 2.29 |
| AGAACGAGGGCACGCTTAGTTGATAGCAGAGTAG | 0.538 |
| TCTGCTAGGTCAAGGATGGTCAGCTAATCTGCTA | 2.82 |
| TCGAGTAGGTTAATCGGGGCATTCAGCCAACATA | 0.53 |
| CGTCCAAGGTCAAGGTCATTGAAAGAGACTCGAA | 6.06 |
| TTACCAAGGTGAGAGGTCGTTGATGCACGCCTTG | 1.62 |
| CCTAGCAGGCCAATCTGGGTCACTAAAGGCTTGA | 0.884 |
| CGTCCAAGGTTAGCAGGTCAGTGAAAGCGACGTG | 1.26 |
| CGTCCAAGGTCAATGCTCGGTCAGTGAAAGCATT | 5.55 |

| Sequence | PBM binding z-score |
| --- | --- |
| CCTAGCAAGCCAATCTGGGTCACTCAAGGCTTGA | 0.44 |
| AGTCTAAGTTCACTAGGTAACGTAAGATTCAGCT | 3.02 |
| GGAACGAGGGCATTCGAGTTGATGGCATGGCGAT | 1.27 |
| GCGACTGGGGCAAAGCTGGTTACCATAAGGTTGG | -0.411 |
| ATCGCAAGGTCGAAGGTGAGTATACCCACCCGAA | 1.58 |
| CGTCCCAGGTCAATGCTAGGTCAGTGAAAGCATT | 4.18 |
| GCATATAGGTAATACAAGGTGAAAGGCCGATTGT | 1.99 |
| ACAACGAGGGCACGCTGAGTTGATAGCAGAGTAG | 0.503 |
| CAAACTAGGTCATGGTCAAAGTCGGTTTGTGCCA | 2.64 |
| CGTCCAAGGTGAGCAGGTCAGTGAAAGCGACGTG | 0.118 |
| TTACCAAGGTGAGCTGAGGTTGTTGATCCAACTC | -0.206 |
| GCTAGTTGGTCAGTAAGAGGTCACACACCGGTCG | 3.64 |
| CGTCCAAGGTCAATGCTAGGTCAATGAAAGCATT | 5.82 |
| GCTAGTTGGTCAGCAAAAGGTCACACACCGGTCG | 4.15 |
| CCTAGTTGGTCATGAGGTCACACACCGGATATGA | 4.17 |
| CCAGACAGGTGTAAGGTAACTCAGTCTGGTACGC | -0.35 |
| TCGAGGAGGTTAGTCGGGGCATTCAGCCAACATA | 0.675 |
| ATCGAAAGGTCGAGGTGAGTAGAGAGAAAGGGAA | 3.47 |
| CCGACTGGGACAAAGGTTACCATACTCAGTACGA | 1.51 |
| CCGACTGGGGCATAAAGGTTACCATACCATCCGG | 0.747 |

Tested on: LXRa homodimer (NR concentration 270 nM)
Experiment: as above
In short: as §1

| Sequence | PBM binding z-score |
| --- | --- |
| CGAACTAGGTCAGCCAGGACAGTGAATACATTGA | 0.291 |
| GGTGCTAGGTCAGGTTGGTCAGCTAACGGGTACG | 0.61 |
| CCTCGGAGGACAGAAGGTAAGAGCTGTCCGCTTT | -0.965 |
| TCTTGTAGAGCAACAGGAGGTTAAGAAAGATCGA | -0.177 |
| TGATATAGGTAATACAGGTGAAAGTCGGCATCTA | 0.521 |
| GCTGCTAGGTCAGGTTGGTCAGCTGACGGGTACG | -0.423 |
| GATACAGGGTCATGGCCAGAGTACGCGTATTGAT | -0.00415 |
| CCTACTGGGCCAAAGGTCACTGATTCCAATGCTC | 2.37 |
| GCGATTGGGGCATCAGCAGGTTACCATAACTTAA | -0.243 |
| GCTTACGCGTCAAAGGTTATAGCATGAATAGAAT | -0.0765 |
| TCGAGCAGGCCAGAGGGTCACTCAAGAGGTACGG | -0.581 |
| CCTGCTAGGTCAATGGTCAGATAAAGCAGCTCGC | 0.316 |
| AGAACGAGGGCACGCTTAGTTGATAGCAGAGTAG | -0.173 |
| TCTGCTAGGTCAAGGATGGTCAGCTAATCTGCTA | -0.0468 |
| TCGAGTAGGTTAATCGGGGCATTCAGCCAACATA | -0.187 |
| CGTCCAAGGTCAAGGTCATTGAAAGAGACTCGAA | 2.42 |
| TTACCAAGGTGAGAGGTCGTTGATGCACGCCTTG | 0.0582 |
| CCTAGCAGGCCAATCTGGGTCACTAAAGGCTTGA | -0.513 |
| CGTCCAAGGTTAGCAGGTCAGTGAAAGCGACGTG | -0.0811 |
| CGTCCAAGGTCAATGCTCGGTCAGTGAAAGCATT | 2.7 |

| Sequence | PBM binding z-score |
| --- | --- |
| CCTAGCAAGCCAATCTGGGTCACTCAAGGCTTGA | -0.472 |
| AGTCTAAGTTCACTAGGTAACGTAAGATTCAGCT | 0.822 |
| GGAACGAGGGCATTCGAGTTGATGGCATGGCGAT | -0.635 |
| GCGACTGGGGCAAAGCTGGTTACCATAAGGTTGG | -0.621 |
| ATCGCAAGGTCGAAGGTGAGTATACCCACCCGAA | -0.525 |
| CGTCCCAGGTCAATGCTAGGTCAGTGAAAGCATT | 2.32 |
| GCATATAGGTAATACAAGGTGAAAGGCCGATTGT | 0.36 |
| ACAACGAGGGCACGCTGAGTTGATAGCAGAGTAG | -0.519 |
| CAAACTAGGTCATGGTCAAAGTCGGTTTGTGCCA | 0.245 |
| CGTCCAAGGTGAGCAGGTCAGTGAAAGCGACGTG | -0.619 |
| TTACCAAGGTGAGCTGAGGTTGTTGATCCAACTC | -0.484 |
| GCTAGTTGGTCAGTAAGAGGTCACACACCGGTCG | 4.57 |
| CGTCCAAGGTCAATGCTAGGTCAATGAAAGCATT | 3.63 |
| GCTAGTTGGTCAGCAAAAGGTCACACACCGGTCG | 4.08 |
| CCTAGTTGGTCATGAGGTCACACACCGGATATGA | 2.56 |
| CCAGACAGGTGTAAGGTAACTCAGTCTGGTACGC | -0.126 |
| TCGAGGAGGTTAGTCGGGGCATTCAGCCAACATA | -0.136 |
| ATCGAAAGGTCGAGGTGAGTAGAGAGAAAGGGAA | 0.0492 |
| CCGACTGGGACAAAGGTTACCATACTCAGTACGA | 0.114 |
| CCGACTGGGGCATAAAGGTTACCATACCATCCGG | -0.0869 |
